For 35 molecules, outcome, max response and Potency results are on record in PubChem BioAssay (NCATS).

Records with an inconclusive call do not appear. Values without a mark were called inactive. The source made the active and inactive calls. Calls follow the shape of the dose curve; as a rule, active = well fitted inhibition curve with a large enough effect; inconclusive = small, poorly fitted or top-dose-only effect; inactive = flat fitted curve, though single readings scatter. Where a SMILES comes first, the peptide text is derived from it. [ ]: non-standard residue; d: D form. dPhe(4-Cl) = N[C@H](Cc1ccc(Cl)cc1)C(=O)O; d2Nal = N[C@H](Cc1ccc2ccccc2c1)C(=O)O; dCit = NC(=O)NCCC[C@@H](N)C(=O)O; d3Pal = N[C@H](Cc1cccnc1)C(=O)O

Common to all, as to assay: Cytotoxic Profiling of Annotated Libraries Using Quantitative High-Throughput Screening (AID 1296008); also: nearly all actives have a fitted effect of over 60% in size
Common to all, as to conditions: Five cell lines viability, CellTiter-Glo ATP luminescence, 48-72 h; max response: active compounds read low
For orientation: Cellular ATP, detected with luciferase, serves as a proxy for viable cell number.

The test system of one test is CRL-7250. The procedure, abridged: (§1)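 Cytotoxicity was measured as CellTiter-Glo ATP luminescence, read after 10 min at room temperature. Compound treatment of the cells lasted 48 or 72 hr at 37 degrees Celsius in a qHTS format.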
Another test deals with HEK293. The gist of the method: as §1
In another test the test system is HaCat. The procedure, abridged: as §1
Another test deals with KB-3-1. The gist of the method:
as §1

A further test relates to NIH3T3. The procedure, abridged: as §1
% is scaled to controls: 0 for no effect and ±100 for the full control effect; potency is read from the fitted curve at half-maximal effect.

`Nc1ncnc2c1ncn2CCNCCCCCO`: the result in the test on CRL-7250 and in the test with KB-3-1 was inactive. Further, the max response is 4.45% in the test on HEK293, -23.1% in the test on HaCat and -0.352% in the test with NIH3T3.
As for `N[C@H]1Cc2ccccc2N(O)C1=O`, the max response with CRL-7250 was -6.2%; in the test on HaCat, -0.256%; in the test with KB-3-1, -13.7%; in the test on NIH3T3 it was -9.2%. In the test with HEK293, the Potency is 25.9 µM (active).
Take `COC(=O)c1ccnc(-c2cc(C(=O)NCCc3ccccc3)ccn2)c1`: the max response with CRL-7250 was -12.7%; in the test with HEK293, -3.61%; in the test with HaCat, 1.24%; in the test with KB-3-1 it was 1.93%; in the test with NIH3T3, 1.58%.
The matching figures for `CC1CC(=O)C2=C(CCC3(O)C(O)c4c(O)cccc4C(=O)C23O)C1` (stereo not given): -7.17%, -13.5%, -7.44%, 6.8% and 1.72%.
The matching figures for `O=C(O[C@H]1[C@@H]2C[C@@H]3OC[C@](O)([C@@H]1Cl)[C@H]2C(O[C@@H]1O[C@H](CO)[C@@H](O)[C@H](O)[C@H]1O)O3)c1ccc(O)c(O)c1` (stereo not given in full): -7.93%, -2.09%, -10.7%, 6.86% and 3.52%.
The matching figures for `O=C(OC[C@H]1O[C@H](O[C@]2(CO)O[C@H](CO)[C@@H](O)[C@@H]2O)[C@H](O)[C@@H](O)[C@@H]1O)c1ccccc1`: -1.41%, 1.14%, 0.397%, 8.19% and 4.12%.
For `O=C1CCC=CC1(O)C(=O)OCc1ccccc1O[C@@H]1O[C@H](CO)[C@@H](O)[C@H](O)[C@H]1O` (stereo not given in full), the max response in the test with CRL-7250 was -18.5%; with HEK293, -24.1%; with HaCat, -22.3%; in the test on KB-3-1, -1.56%; with NIH3T3, -27.2%.
Regarding `CC1OC(OCC2OC(OC3CCC4(C)C(CCC5(C)C4CC=C4C6CC(C)(C)CCC6(C(=O)OC6OC(CO)C(O)C(O)C6O)CCC45C)C3(C)CO)C(O)C(O)C2O)C(O)C(O)C1O` (stereo not given), the max response is -3.44% with CRL-7250; -5.12% in the test with HEK293; 2.13% with HaCat; 9.22% with KB-3-1; 0.258% in the test with NIH3T3.
Turning to `C[C@@H]1O[C@@H](O[C@H]2[C@H](O)[C@@H](O[C@@H]3O[C@H](CO)[C@@H](O)[C@H](O[C@@H]4O[C@H](CO)[C@@H](O)[C@H](O)[C@H]4O)[C@H]3O)[C@H](O[C@H]3CC[C@@]4(C)C(=CC[C@@H]5C4CC[C@@]4(C)C5C[C@@H]5OC6(CC[C@@](C)(CO[C@@H]7O[C@H](CO)[C@@H](O)[C@H](O)[C@H]7O)O6)[C@@H](C)[C@@H]54)C3)O[C@@H]2CO)[C@H](O)[C@H](O)[C@H]1OC1OC(CO)C(O)C(O)C1O` (stereo not given in full), the max response is -6.48% in the test on CRL-7250, -4.6% with HEK293, -1.18% with HaCat and -4.4% in the test with NIH3T3. The molecule was called inactive with KB-3-1.
The matching figures for `CC1=CC2C(CC1OC1OC(CO)C(O)C(O)C1O)C(C)CC(=O)C2C(C)C` (stereo not given): 0.564%, -0.187%, -4.3%, 1.5% and “inactive”.
On to `CC(=O)N[C@H](Cc1ccc2ccccc2c1)C(=O)N[C@H](Cc1ccc(Cl)cc1)C(=O)N[C@H](Cc1cccnc1)C(=O)N[C@@H](CO)C(=O)N[C@@H](Cc1ccc(O)cc1)C(=O)N[C@H](CCCNC(N)=O)C(=O)N[C@@H](CC(C)C)C(=O)N[C@@H](CCCN=C(N)N)C(=O)N1CCC[C@H]1C(=O)N[C@H](C)C(N)=O` (Ac-[d2Nal][dPhe(4-Cl)][d3Pal]SY[dCit]LRP[dA]-NH2), for which the max response in the test on CRL-7250 was -7.92%; with HEK293 it was -0.834%; in the test with HaCat, -5.33%; in the test with KB-3-1, 9.13%; in the test on NIH3T3, 4.07%.
With `CC(O)CO[C@@H]1O[C@H](CO)[C@@H](O)[C@H](O)[C@H]1O` (stereo not given in full), the max response in the test with CRL-7250 is -3.19%; in the test on HEK293, -61.7%; in the test on HaCat, -15.1%; in the test with NIH3T3 it was 0.151%. The call with KB-3-1 was inactive.
Consider `O=C(CCc1ccccc1)N1CCC(O)(Cn2cnc3cc(Cl)ccc3c2=O)CC1`, for which the max response with CRL-7250 was -1.98%; in the test with HEK293 it was -25.5%; with HaCat, -6.79%; with KB-3-1, -17%; with NIH3T3, -4.94%.
Turning to `COc1ccc2cc(C(C)C(=O)Oc3ccc(C(N)=S)cc3)ccc2c1` (stereo not given), the result in the test on CRL-7250 was inactive. Besides, the max response in the test on HEK293 is -0.854%; with HaCat it was 2.17%; in the test with KB-3-1, 7.25%; in the test with NIH3T3, 3.5%.
Turning to `CC(=O)O[C@]1(C(C)=O)CC[C@H]2[C@@H]3C[C@H](C)C4=CC(=O)C=C[C@]4(C)[C@@]3(F)[C@@H](O)C[C@@]21C`, the max response in the test on CRL-7250 is -19.1%; in the test with HEK293 it was -1.51%; in the test on HaCat, 3.64%; in the test with NIH3T3, 3.11%. In addition, the molecule was classed as inactive with KB-3-1.
With `CC(C)CCC1(O)C(=O)C(C)(C)C(O[C@@H]2O[C@H](CO)[C@@H](O)[C@H](O)[C@H]2O)C(C)(C)C1O` (stereo not given in full), the max response in the test with CRL-7250 is 0.265%; with HEK293, -13.9%; in the test on HaCat, -4.8%; with KB-3-1 it was 0.0434%; with NIH3T3 it was -0.747%.
`Cc1cc2c(c(=O)[nH]1)OC(C(O)CC(C)C)O2` (stereo not given): the max response with CRL-7250 is -20.7%; in the test with HEK293, -7.89%; with HaCat, -1.41%; in the test with KB-3-1, -1.2%; in the test with NIH3T3, -0.186%.
Turning to `CC1(C)CC[C@]2(C(=O)O)CC[C@]3(C)C(=CCC4[C@@]5(C)CC[C@H](O[C@@H]6O[C@H](C(=O)O)[C@@H](O[C@@H]7OC[C@@H](O)[C@H](O)[C@H]7O)[C@H](O)[C@H]6O)C(C)(C)C5CC[C@]43C)C2C1O` (stereo not given in full), the max response in the test with CRL-7250 was 4.1%; in the test with HEK293, 2.41%; in the test on HaCat it was -24%; with NIH3T3, -13.7%. The result with KB-3-1 was inactive.
Consider `C=CC(C)(CC/C=C(\C)C(=O)OC)OC1OC(COC(=O)CC(C)(O)CC(=O)O)C(OC2OC(CO)C(O)C(O)C2O)C(O)C1O` (stereo not given), for which the molecule was called inactive in the test on CRL-7250 and with KB-3-1. Also, the max response in the test with HEK293 was -1.61%; with HaCat, -0.66%; with NIH3T3, 2.15%.
For `C[C@@H]1CC[C@]2(C(=O)O)CC[C@]3(C)C(=CCC4[C@@]5(C)CC[C@H](O)C(C)(C)C5C(O)C[C@]43C)[C@@H]2[C@]1(C)O` (stereo not given in full), the max response in the test on CRL-7250 is -5.69%; in the test with HEK293, 4.01%; with HaCat, -8.55%; in the test with KB-3-1, 7.38%; with NIH3T3, -6.6%.
Consider `CC1=CC(=O)C(=C(C)C)CC2C1CCC2(C)O` (stereo not given), for which the max response was -11.2% with CRL-7250; 4.65% in the test with HEK293; -1.27% with HaCat; 8.27% in the test on KB-3-1; -2.64% in the test on NIH3T3.
Take `CC1(C)C2CC=C(COC3OC(COC4OCC(O)(CO)C4O)C(O)C(O)C3O)C1C2` (stereo not given): the result in the test on CRL-7250 was inactive. The max response is -3.04% with HEK293, 3.64% in the test with HaCat, 4.52% in the test with KB-3-1 and 3.88% in the test with NIH3T3.
For `O=C1OCC(c2ccccc2)=C1Cc1ccccc1`, the max response in the test on CRL-7250 was -11.2%; with HEK293, 0.652%; in the test with HaCat it was -5.17%; in the test with KB-3-1, -0.0133%; in the test with NIH3T3, -8.21%.
The matching figures for `CC1(C)CC[C@]2(C(=O)O)[C@H](O)C[C@]3(C)C(=CCC4[C@@]5(C)CC[C@H](O[C@@H]6O[C@H](CO[C@@H]7OC[C@H](O)[C@H](O)[C@H]7O[C@@H]7OC[C@@H](O)[C@H](O)[C@H]7O)[C@@H](O)[C@H](O)[C@H]6O[C@@H]6O[C@H](CO)[C@@H](O)[C@H](O)[C@H]6O)C(C)(C)C5CC[C@]43C)[C@@H]2C1` (stereo not given in full): -10.1%, -1.49%, -11.7%, 4.84% and -6.3%.
The matching figures for `C[C@@H]1CC[C@@]2(OC1)O[C@H]1C[C@H]3[C@@H]4CC=C5C[C@@H](O)CC[C@]5(C)[C@H]4CC[C@]3(C)[C@H]1[C@@H]2C`: 3.2%, -1.54%, 4.49%, -3.17% and -1.68%.
The matching figures for `CC(=O)O[C@@H]1c2c(C)coc2C(=O)[C@@]23O[C@@H]2CC[C@H](C)[C@@]13C`: 3.98%, 2.56%, -14.6%, 9.51% and 4.3%.
For `CC(=O)CC1CCC(C(C)C(=O)OCC(O)CO)O1` (stereo not given), the max response was 2.08% with CRL-7250, -3.6% in the test on HEK293, -2.79% with HaCat and -24.7% in the test on NIH3T3. For the same molecule, the result in the test with KB-3-1 was inactive.
Turning to `C=CC1(C)C=C2C(=O)OC(=O)C3=C(CCCC3(C)C)C2(O)CC1` (stereo not given), the max response was -0.556% with CRL-7250; -14.3% in the test with HEK293; 1.65% in the test on HaCat; 7.97% with KB-3-1; 0.193% with NIH3T3.
`CC(CO)C1CCC2(C)CC3C(CO)CC(O)C3C(C)(O)C/C=C/12` (stereo not given): the max response is -6.97% with CRL-7250, -10.5% with HEK293, -5.8% in the test with HaCat and 0.217% in the test with NIH3T3. Further, the call in the test on KB-3-1 was inactive.
As for `CON(C)C(=O)[C@H](O)[C@H](Cc1ccccc1)NC(=O)c1cc2cc(Cl)ccc2[nH]1`, the result in the test on CRL-7250 was inactive. Also, the max response in the test with HEK293 is -8.5%; in the test with HaCat it was -24.4%; in the test on KB-3-1 it was 5.78%; in the test with NIH3T3 it was -9.74%.
Turning to `C[C@H](O)[C@H](O)/C=C/c1cccc(O)c1CO`, the max response is -1.75% with CRL-7250; -4.7% in the test on HEK293; -3.13% in the test on HaCat; 8.41% in the test on KB-3-1; -3.03% in the test on NIH3T3.
The matching figures for `CC1(C)CC2C(O)c3cocc3CC(C)(O)C2C1` (stereo not given): 0.847%, 3.14%, -7.3%, 5.78% and 2.81%.
In the case of `OCC1OC(Oc2cc(O)cc(/C=C/c3ccc(O)cc3)c2)C(O)C(O)C1O` (stereo not given), the max response was -6.35% in the test on CRL-7250, 2.65% with HEK293, 5.61% in the test with KB-3-1 and -0.337% in the test on NIH3T3. The molecule was called inactive in the test with HaCat.
As to `CC1(C(=O)O)CCCC2(C)C3=CCC4CC3(CCC12)CC4CO` (stereo not given), the max response is -23% in the test with CRL-7250; -3.78% with HEK293; 2.08% in the test with HaCat; 2.22% in the test with KB-3-1; -1.37% with NIH3T3.
In the case of `Cn1nc(C(C)(C)C)cc1C(=O)NC(Cc1cccc(Cl)c1)C(=O)NCC#N` (stereo not given), in the test with CRL-7250, the result was inactive. Also, the max response in the test on HEK293 was -17.2%; with HaCat, -59.1%; in the test with KB-3-1, 1.87%; in the test on NIH3T3, 0.163%.
